Measurements reported in PubChem BioAssay AID1159580 (chemical genetic matrix, 2015).
Screen size: about 5,500 compounds; about 2,000 (36%) were called active. Another 18% or so got no clear call; they are omitted. Rule as the data show it: active = normalized growth mostly below about 0.91 (no sharp cut-off); inconclusive = no clear call, values can overlap the other calls; inactive = mostly above about 0.92. Some of the results follow.

Experiment: chemical genetic growth profiling, strain panel (AID 1159580);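 also: tested at 20 µM; growth read once vehicle control cultures reached saturation at 30 °C; 1 = growth at the plate median or of vehicle wells; lower values mean less growth of the strain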
Settings: S. cerevisiae deletion strains, growth OD

Measured: normalized growth

COc1cc(NS(C)(=O)=O)ccc1Nc1c2ccccc2nc2ccccc12
inactive: locus YAL040C, strain CLN3, stronger effect = lower value 0.985 | locus YCL061C, strain MRC1 (second series), stronger effect = lower value 0.981 | locus YDR363W, strain ESC2, stronger effect = lower value 0.916 | locus YER002W, strain NOP16, stronger effect = lower value 0.989 | locus YGR078C, strain PAC10, stronger effect = lower value 0.985 | locus YGR229C, strain SMI1, stronger effect = lower value 0.955 | locus YNL128W, strain TEP1, stronger effect = lower value 1.02 | locus YNL175C, strain NOP13, stronger effect = lower value 1 | locus YNL197C, strain WHI3, stronger effect = lower value 0.967 | locus YNL224C, strain SQS1, stronger effect = lower value 0.98 | locus YNL322C, strain KRE1, stronger effect = lower value 0.965 | locus YOR083W, strain WHI5 (second series), stronger effect = lower value 0.975 | locus YPL055C, strain LGE1, stronger effect = lower value 0.902

COc1cc(NS(C)(=O)=O)ccc1Cc1c2ccccc2nc2ccccc12
inactive: locus YAL026C, strain drs2, stronger effect = lower value 1 | locus YAL030W, strain snc1, stronger effect = lower value 0.971 | locus YBL061C, strain skt5, stronger effect = lower value 1.01 | locus YBR023C, strain chs3, stronger effect = lower value 0.988 | locus YBR171W, strain sec66, stronger effect = lower value 1.02 | locus YBR231C, strain swc5, stronger effect = lower value 0.969 | locus YBR279W, strain paf1, stronger effect = lower value 0.988 | locus YCL011C, strain gbp2, stronger effect = lower value 0.939 | locus YCL069W, strain vba3, stronger effect = lower value 1 | locus YCR088W, strain abp1, stronger effect = lower value 0.986 | locus YDL040C, strain nat1, stronger effect = lower value 0.994 | locus YDR001C, strain nth1, stronger effect = lower value 0.999 | locus YDR137W, strain rgp1, stronger effect = lower value 1.1 | locus YDR159W, strain sac3, stronger effect = lower value 0.947 | locus YDR195W, strain ref2 1.05 | locus YDR297W, strain sur2, stronger effect = lower value 0.96 | locus YDR334W, strain swr1, stronger effect = lower value 1.01 | locus YDR335W, strain msn5, stronger effect = lower value 0.993 | locus YDR392W, strain spt3, stronger effect = lower value 0.795 | locus YEL003W, strain gim4, stronger effect = lower value 0.966 | locus YEL037C, strain rad23, stronger effect = lower value 0.979 | locus YEL061C, strain CIN8 (second series), stronger effect = lower value 0.982 | locus YER015W, strain faa2, stronger effect = lower value 0.986 | locus YER111C, strain swi4, stronger effect = lower value 1.01 | locus YER155C, strain BEM2 (second series), stronger effect = lower value 0.885 | locus YGL167C, strain pmr1, stronger effect = lower value 1 | locus YGL173C, strain kem1, stronger effect = lower value 0.991 | locus YGL227W, strain vid30, stronger effect = lower value 0.994 | locus YGL240W, strain doc1, stronger effect = lower value 0.892 | locus YGL253W, strain hxk2, stronger effect = lower value 0.996 | locus YHR013C, strain ard1, stronger effect = lower value 0.874 | locus YHR027C, strain rpn1, stronger effect = lower value 0.978 | locus YHR030C, strain SLT2, stronger effect = lower value 0.974 | locus YHR079C, strain IRE1, stronger effect = lower value 0.946 | locus YHR142W, strain chs7, stronger effect = lower value 0.964 | locus YJL095W, strain BCK1 (second series), stronger effect = lower value 0.986 | locus YJL095W, strain BCK1, stronger effect = lower value 1 | locus YJL129C, strain trk1, stronger effect = lower value 0.933 | locus YJL154C, strain vps35, stronger effect = lower value 0.998 | locus YJL164C, strain tpk1, stronger effect = lower value 0.918 | locus YJL166W, strain qcr8, stronger effect = lower value 0.945 | locus YJR066W, strain TOR1, stronger effect = lower value 0.919 | locus YKL160W, strain elf1, stronger effect = lower value 0.985 | locus YKR026C, strain gcn3, stronger effect = lower value 0.998 | locus YKR091W, strain srl3, stronger effect = lower value 1 | locus YLL001W, strain dnm1, stronger effect = lower value 0.936 | locus YLL026W, stronger effect = lower value 0.977 | locus YLL041C, strain sdh2, stronger effect = lower value 0.99 | locus YLR113W, strain HOG1, stronger effect = lower value 0.971 | locus YLR258W, strain gsy2, stronger effect = lower value 0.969 | locus YLR262C, strain YPT6 (second series), stronger effect = lower value 1 | locus YLR342W, strain FKS1, stronger effect = lower value 0.927 | locus YLR357W, strain rsc2, stronger effect = lower value 0.987 | locus YLR370C, strain arc18, stronger effect = lower value 0.923 | locus YLR384C, strain iki3, stronger effect = lower value 0.994 | locus YML120C, strain ndi1, stronger effect = lower value 0.956 | locus YMR058W, strain fet3, stronger effect = lower value 0.949 | locus YMR125W, strain sto1, stronger effect = lower value 0.98 | locus YMR129W, stronger effect = lower value 0.984 | locus YMR205C, strain PFK2, stronger effect = lower value 0.947 | locus YMR231W, strain pep5, stronger effect = lower value 1 | locus YNL071W, strain lat1, stronger effect = lower value 0.987 | locus YNL183C, strain NPR1, stronger effect = lower value 0.952 | locus YNL209W, strain ssb2, stronger effect = lower value 0.986 | locus YNL248C, strain rpa49, stronger effect = lower value 0.945 | locus YNR049C, strain mso1, stronger effect = lower value 0.989 | locus YOR001W, strain rrp6, stronger effect = lower value 0.915 | locus YOR070C, strain gyp1, stronger effect = lower value 0.984 | locus YOR083W, strain WHI5, stronger effect = lower value 0.934 | locus YOR106W, strain vam3, stronger effect = lower value 0.926 | locus YOR231W, strain MKK1, stronger effect = lower value 1.01 | locus YOR265W, strain rbl2, stronger effect = lower value 0.985 | locus YOR270C, strain vph1, stronger effect = lower value 0.935 | locus YPL051W, strain arl3, stronger effect = lower value 0.992 | locus YPL078C, strain atp4, stronger effect = lower value 1.02 | locus YPL106C, strain sse1, stronger effect = lower value 1.02 | locus YPL240C, strain hsp82, stronger effect = lower value 0.991 | locus YPL256C, strain CLN2, stronger effect = lower value 0.944
active: locus YAL021C, strain ccr4, stronger effect = lower value 0.785 | locus YBR009C, strain hhf1, stronger effect = lower value 0.828 | locus YCL016C, strain dcc1, stronger effect = lower value 0.476 | locus YCL061C, strain MRC1, stronger effect = lower value 0.867 | locus YDL005C, strain med2, stronger effect = lower value 0.681 | locus YDR069C, strain doa4, stronger effect = lower value 0.842 | locus YER016W, strain bim1, stronger effect = lower value 0.909 | locus YFR010W, strain ubp6, stronger effect = lower value 0.877 | locus YJL092W, strain hpr5, stronger effect = lower value 0.712 | locus YJL115W, strain asf1, stronger effect = lower value 0.341 | locus YLR027C, strain aat2, stronger effect = lower value 0.916 | locus YLR221C, strain rsa3, stronger effect = lower value 0.899 | locus YLR320W, strain mms22, stronger effect = lower value 0.208 | locus YNL322C, strain KRE1 (second series), stronger effect = lower value 0.822 | locus YOR080W, strain dia2, stronger effect = lower value 0.494 | locus YOR290C, strain snf2, stronger effect = lower value 0.823
